# Laboratory results published in PubChem BioAssay (NCATS).
# Several values for one entry are separate records, joined by “and”; a condition that tells them apart may be missing. Identical values can stand only once. Inconclusive results are not listed. Where a structure was tested more than once in an assay, its records may differ in their call. Activity calls are given as the source filed them. Unless noted, calls come from the whole dose curve.
# Tests used:
# [1] = molecular target: Glucocorticoid receptor (Homo sapiens) (UniProt P04150); test: qHTS assay for small molecule agonists of glucocorticoid receptor signaling (AID 588532; active = well fitted curve in the direction sought with a large enough effect in the signal ratio, with a control signal flat; the % refers to the signal ratio;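 note: 100% = dexamethasone at 0.1 µM and 0% = DMSO only wells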); settings: HeLa MMTV-bla, beta-lactamase ratio, agonist, 18 h; activation: stronger effect = higher value, percent of dexamethasone control, DMSO zero
# Glucocorticoid receptor (Homo sapiens), sequence (P04150 whole entry, looked up): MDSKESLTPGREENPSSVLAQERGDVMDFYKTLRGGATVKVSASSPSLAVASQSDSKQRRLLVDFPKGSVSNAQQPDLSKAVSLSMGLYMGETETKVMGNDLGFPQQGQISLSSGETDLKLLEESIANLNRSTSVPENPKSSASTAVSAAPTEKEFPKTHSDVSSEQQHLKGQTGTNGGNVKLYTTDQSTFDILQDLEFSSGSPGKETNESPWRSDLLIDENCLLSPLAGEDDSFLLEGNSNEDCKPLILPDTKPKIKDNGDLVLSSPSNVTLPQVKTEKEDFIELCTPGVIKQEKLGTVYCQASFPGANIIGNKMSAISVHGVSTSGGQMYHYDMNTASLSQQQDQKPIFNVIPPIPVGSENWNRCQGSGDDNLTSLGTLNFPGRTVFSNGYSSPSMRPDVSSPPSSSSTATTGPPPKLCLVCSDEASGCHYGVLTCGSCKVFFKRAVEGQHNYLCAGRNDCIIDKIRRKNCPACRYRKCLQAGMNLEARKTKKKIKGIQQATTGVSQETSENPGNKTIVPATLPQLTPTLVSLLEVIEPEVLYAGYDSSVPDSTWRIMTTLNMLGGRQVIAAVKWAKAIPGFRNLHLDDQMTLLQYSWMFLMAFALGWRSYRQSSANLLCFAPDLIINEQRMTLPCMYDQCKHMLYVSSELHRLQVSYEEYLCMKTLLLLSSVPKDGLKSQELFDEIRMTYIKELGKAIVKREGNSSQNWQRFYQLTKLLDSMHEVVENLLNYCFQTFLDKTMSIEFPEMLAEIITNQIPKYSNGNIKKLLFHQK
# How it was run: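 Stimulation of a glucocorticoid response element-driven beta-lactamase gene was measured in HeLa cells. Responses were scaled between DMSO basal and 0.1 uM dexamethasone, then fitted for half-maximal stimulation.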
# [2] = molecular target: Vitamin D3 receptor (Homo sapiens) (UniProt P11473); test: qHTS assay for small molecule antagonists of vitamin D receptor signaling (AID 588541); note: potency is the fitted concentration of half-maximal effect
# Vitamin D3 receptor (Homo sapiens), sequence (P11473 whole entry, looked up): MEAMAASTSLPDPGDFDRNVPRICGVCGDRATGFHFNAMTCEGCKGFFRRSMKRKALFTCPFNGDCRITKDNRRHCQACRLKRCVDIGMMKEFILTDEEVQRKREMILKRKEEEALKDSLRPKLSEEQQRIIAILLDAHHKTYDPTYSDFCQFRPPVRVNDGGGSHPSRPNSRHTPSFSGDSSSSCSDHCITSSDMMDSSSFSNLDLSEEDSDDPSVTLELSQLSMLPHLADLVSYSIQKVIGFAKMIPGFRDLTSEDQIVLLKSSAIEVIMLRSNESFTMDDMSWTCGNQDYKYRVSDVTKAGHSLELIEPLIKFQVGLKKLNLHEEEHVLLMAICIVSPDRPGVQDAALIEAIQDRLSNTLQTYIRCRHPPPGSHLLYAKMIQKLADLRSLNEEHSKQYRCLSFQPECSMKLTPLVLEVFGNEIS
# How it was run: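 VDR-UAS-bla HEK293T cells (2000/well, 2% charcoal-stripped FBS) were treated with titrated compounds plus 1-alpha,25-dihydroxyvitamin D3 (50 nM or 3 nM final) for 16 h at 37 C. CCF4 beta-lactamase fluorescence was read; Hill fits gave IC50.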
# [3] = qHTS assay for small molecule agonists of retinoid X receptor alpha signaling (AID 588544); settings: HEK293T RXRa-UAS-bla, beta-lactamase reporter, 18 h; 530 nm emission;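 for activation: 0% = DMSO basal wells and 100% = reference agonist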
# [4] = molecular target: Retinoic acid receptor RXR-alpha (Homo sapiens) (UniProt P19793); test: as above
# Retinoic acid receptor RXR-alpha (Homo sapiens), sequence (P19793 whole entry, looked up): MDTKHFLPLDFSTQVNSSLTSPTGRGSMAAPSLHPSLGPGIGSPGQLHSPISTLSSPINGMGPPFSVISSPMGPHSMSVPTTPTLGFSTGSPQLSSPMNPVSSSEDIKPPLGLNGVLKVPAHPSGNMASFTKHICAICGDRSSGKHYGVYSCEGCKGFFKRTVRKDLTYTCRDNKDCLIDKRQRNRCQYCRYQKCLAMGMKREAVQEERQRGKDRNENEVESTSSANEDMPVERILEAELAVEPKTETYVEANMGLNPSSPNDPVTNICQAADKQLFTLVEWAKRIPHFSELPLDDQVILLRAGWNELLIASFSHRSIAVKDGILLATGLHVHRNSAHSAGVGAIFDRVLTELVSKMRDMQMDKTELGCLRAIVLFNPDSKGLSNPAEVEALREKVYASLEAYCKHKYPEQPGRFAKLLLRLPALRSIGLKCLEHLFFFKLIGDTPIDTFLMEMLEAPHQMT
# [5] = qHTS assay for small molecule antagonists of retinoid X receptor alpha signaling (AID 588546; active = well fitted inhibition curve with a large enough effect in the signal ratio, with a control signal flat, not every such curve was filed as active; the % refers to the signal ratio;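 note: cells stimulated with 9-cis-retinoic acid as agonist; % is set by controls: 0 for no effect and ±100 for the full control effect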); settings: HEK293T RXRa-UAS-bla, beta-lactamase ratio, antagonist mode; measured here: W530 green channel, cytotoxicity proxy
# How it was run: (§1)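 Beta-lactamase reporter inhibition, read as CCF4 fluorescence ratio (ex 405, em 460/530 nm) after 2 h at RT. HEK293T UAS-bla cells, 2500/well, were stimulated with 9-cis-RA at 500 or 100 nM final alongside test compound for 18 h at 37 C.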
# [6] = molecular target: Retinoic acid receptor RXR-alpha (Homo sapiens) (UniProt P19793); test: as above; settings: HEK293T RXRa-UAS-bla, beta-lactamase ratio, antagonist mode
# How it was run: as §1
# [7] = molecular target: Thyroid hormone receptor beta (Homo sapiens) (UniProt P10828); test: qHTS assay for small molecule antagonists of thyroid hormone receptor beta signaling (AID 588547; active = well fitted inhibition curve with a large enough effect in the signal ratio, with a control signal flat, not every such curve was filed as active; the % refers to the signal ratio;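 note: cells stimulated with 0.4 nM T3 agonist during compound exposure; % is set by controls: 0 for no effect and ±100 for the full control effect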); settings: TR-UAS-bla HEK293, beta-lactamase ratio, antagonist mode, 18 h
# Thyroid hormone receptor beta (Homo sapiens), sequence (P10828 whole entry, looked up): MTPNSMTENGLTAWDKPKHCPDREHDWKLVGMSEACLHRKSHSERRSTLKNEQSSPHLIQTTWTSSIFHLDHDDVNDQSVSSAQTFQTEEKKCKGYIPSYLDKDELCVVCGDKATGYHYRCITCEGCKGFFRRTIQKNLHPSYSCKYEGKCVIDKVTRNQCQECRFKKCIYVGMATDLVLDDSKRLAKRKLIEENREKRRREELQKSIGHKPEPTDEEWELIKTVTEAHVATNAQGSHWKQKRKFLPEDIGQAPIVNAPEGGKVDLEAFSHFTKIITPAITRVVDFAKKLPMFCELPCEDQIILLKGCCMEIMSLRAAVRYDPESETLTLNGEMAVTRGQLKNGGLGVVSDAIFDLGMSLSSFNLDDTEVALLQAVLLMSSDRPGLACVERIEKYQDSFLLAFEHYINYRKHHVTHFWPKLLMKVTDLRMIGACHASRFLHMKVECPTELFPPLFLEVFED
# How it was run: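 TR-UAS-bla GripTite HEK293 cells in 2% charcoal/dextran FBS medium were preincubated 4 h at 37 C, given compound (0.59 nM to 92 uM) plus 0.4 nM T3 (final) for 18 h, then CCF4 for 2 h at RT; Hill fit gave IC50.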
# [8] = molecular target: Nuclear receptor subfamily 1 group I member 2 (Rattus norvegicus) (UniProt Q9R1A7); test: qHTS assay for small molecule activators of the rat pregnane X receptor (rPXR) signaling pathway (AID 651751; call rule not given here; note: 0% is about no effect); settings: rPXR reporter cells, luciferase (One-Glo), 24 h
# Nuclear receptor subfamily 1 group I member 2 (Rattus norvegicus), sequence (Q9R1A7 whole entry, looked up): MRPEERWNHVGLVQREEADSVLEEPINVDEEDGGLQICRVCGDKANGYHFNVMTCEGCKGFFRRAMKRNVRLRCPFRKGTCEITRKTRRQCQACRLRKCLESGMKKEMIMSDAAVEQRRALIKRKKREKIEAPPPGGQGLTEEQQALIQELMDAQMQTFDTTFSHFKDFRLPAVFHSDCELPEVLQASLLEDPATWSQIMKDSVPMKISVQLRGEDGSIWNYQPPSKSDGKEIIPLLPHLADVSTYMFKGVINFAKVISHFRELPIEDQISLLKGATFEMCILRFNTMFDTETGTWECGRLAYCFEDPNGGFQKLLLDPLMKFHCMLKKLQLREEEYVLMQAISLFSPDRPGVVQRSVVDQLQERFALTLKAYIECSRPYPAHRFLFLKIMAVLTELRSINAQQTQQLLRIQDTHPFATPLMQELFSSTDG
# [9] = qHTS assay for small molecule activators of the human pregnane X receptor (PXR) signaling pathway (AID 720659; call rule not given here; note: 0% is about no effect)
# [10] = Cellular Toxicity (caspase-3) Jurkat (AID 655; active = well fitted curve in the direction sought with a large enough effect; an effect the other way counts as inactive or inconclusive;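 note: cells exposed to compound for 16 h at 37 °C before reading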; note: potency is the fitted concentration of half-maximal effect); settings: Jurkat caspase-3 activation, luminescence; caspase-3 activation: at 92.2 µM (top of the series), DMSO = 0%, tamoxifen = 100%
# How it was run: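 Luminescent caspase-3/7 readout (aminoluciferin substrate cleavage) in human T-cell leukemia Jurkat cells after 16 hr compound exposure. Concentration-response normalized to DMSO and 100 uM tamoxifen; AC50 by standard Hill equation.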
# [11] = molecular target: Thyroid hormone receptor beta (Homo sapiens) (UniProt P10828); test: qHTS assay for small molecule agonists of thyroid hormone receptor beta signaling (AID 588545)
# How it was run: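 HEK 293 TR-UAS-bla; agonist mode; 18 hrs, 37 C; CCF4, ex 405/em 460 and 530 nm; norm. T3 10 nM = 100%, DMSO = 0%; Hill fit → EC50, efficacy.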
# [12] = qHTS assay for small molecule agonists of the antioxidant response element (ARE) signaling pathway (AID 651741; active = well fitted activation curve with a large enough effect in the signal ratio; the % refers to the signal ratio; note: potency is the fitted concentration of half-maximal effect; for activation: % of control where 0% means no effect)
# How it was run: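 Compounds in DMSO are pinned onto HepG2 ARE-bla cells (2,000/well) that were preincubated 5 h; plates stay 16 h at 37 C, then beta-lactamase activity is detected with LiveBLAzer B/G substrate by fluorescence.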
# [13] = NFAT Signaling Pathway (AID 444; active = well fitted curve in either direction with a large enough effect, not every such curve was filed as active;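 note: carbachol stimulus at about its EC50 of 1 µM final; % is set by controls: 0 for no effect and ±100 for the full control effect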); settings: Jurkat NFAT-bla M1, carbachol, beta-lactamase ratio, 5 h; at 17.2 µM (top of the series) unless noted
# How it was run: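 Jurkat cells carrying an NFAT-driven β-lactamase reporter and co-transfected muscarinic M1 receptor were treated with compound plus carbachol (1 uM final, an EC50 level) for 5 h at 37 °C. CCF4 loading followed for 1 h at RT; 460/530 nm ratio gave %activity.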
# [14] = Stat Signaling Pathway (AID 446; active = well fitted curve in either direction with a large enough effect, not every such curve was filed as active;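 note: ME-180 cervical cancer cells given 40 pM IL-6 alongside compound; SIE-controlled beta-lactamase reporter measured as 460/530 nm FRET emission ratio; % is set by controls: 0 for no effect and ±100 for the full control effect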)
# How it was run: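 Reporter line: ME-180 cervical carcinoma, SIE-beta-lactamase. Treatment: compound with 40 pM IL-6, 5 hrs, 37 C, in low-serum OPTI-MEM with 10 mM HEPES pH 7.3. Detection: 460/530 nm fluorescence.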
# [15] = qHTS assay for small molecule activators of the nuclear factor-kappa B (NF-kB) signaling pathway (AID 651749; active = well fitted activation curve with a large enough effect in the signal ratio; the % refers to the signal ratio; note: % of control where 0% means no effect); settings: NF-kB-bla ME-180 cells, beta-lactamase FRET ratio, 16 h; activation: stronger effect = higher value
# How it was run: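 Screening used 2,000 ME-180 reporter cells per well exposed to pinned compound (23 nL) or DMSO; after 16 hr at 37C, beta-lactamase expression under NF-kB control was assessed through FRET.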
# [16] = molecular target: Glucocorticoid receptor (Homo sapiens) (UniProt P04150); test: qHTS assay for small molecule antagonists of glucocorticoid receptor signaling (AID 588533; active = well fitted inhibition curve with a large enough effect in the signal ratio, with a control signal flat, not every such curve was filed as active; the % refers to the signal ratio;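 note: cells stimulated with 2 nM dexamethasone as agonist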; note: potency is the fitted concentration of half-maximal effect)
# How it was run: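 Antagonist-mode qHTS: compound titrations added to GRE-bla HeLa cells, then dexamethasone 2 nM final; 18 h, 37 C. CCF4 FRET fluorescence normalized to dexamethasone and DMSO; IC50 from Hill fit.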
# [17] = molecular target: Estrogen receptor (Homo sapiens) (UniProt P03372); test: qHTS assay for small molecule agonists of estrogen receptor alpha signaling (AID 588514);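 note: 0% = vehicle only and 100% = reference agonist; nearly all actives have a fitted effect of over 70% in size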
# Estrogen receptor (Homo sapiens), sequence (P03372 whole entry, looked up): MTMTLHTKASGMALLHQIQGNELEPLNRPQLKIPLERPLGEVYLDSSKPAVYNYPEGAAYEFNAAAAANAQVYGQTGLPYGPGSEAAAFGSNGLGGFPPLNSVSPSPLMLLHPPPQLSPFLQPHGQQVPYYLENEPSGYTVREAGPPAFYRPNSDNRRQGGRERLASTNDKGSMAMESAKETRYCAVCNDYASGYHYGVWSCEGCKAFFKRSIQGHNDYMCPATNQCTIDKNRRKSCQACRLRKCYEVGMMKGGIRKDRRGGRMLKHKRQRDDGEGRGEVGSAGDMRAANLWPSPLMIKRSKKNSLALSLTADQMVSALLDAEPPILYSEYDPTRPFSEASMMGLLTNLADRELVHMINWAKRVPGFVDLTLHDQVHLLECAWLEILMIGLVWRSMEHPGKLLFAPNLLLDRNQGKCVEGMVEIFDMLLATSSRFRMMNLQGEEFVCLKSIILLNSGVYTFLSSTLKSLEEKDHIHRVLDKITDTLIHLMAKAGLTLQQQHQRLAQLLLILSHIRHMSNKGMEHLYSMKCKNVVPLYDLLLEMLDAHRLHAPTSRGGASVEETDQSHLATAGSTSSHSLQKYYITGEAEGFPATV
# How it was run: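 ER-alpha-UAS-bla GripTite HEK293 cells, 5000/well in 2% charcoal/dextran-stripped FBS medium, treated with compound titrations 18 h at 37 C. CCF4 beta-lactamase read by fluorescence after 2 h RT; normalised to 20 nM 17-beta-estradiol (100%) and DMSO (0%), Hill fit for EC50 and efficacy.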
# [18] = molecular target: Bile acid receptor (Homo sapiens) (UniProt Q96RI1); test: qHTS assay for small molecule agonists of farnesoid X receptor signaling (AID 588527); settings: HEK293T FXR-UAS-bla, beta-lactamase ratio, 16 h; activation: stronger effect = higher value;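 note: 0% = vehicle basal and 100% = reference agonist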
# Bile acid receptor (Homo sapiens), sequence (Q96RI1 whole entry, looked up): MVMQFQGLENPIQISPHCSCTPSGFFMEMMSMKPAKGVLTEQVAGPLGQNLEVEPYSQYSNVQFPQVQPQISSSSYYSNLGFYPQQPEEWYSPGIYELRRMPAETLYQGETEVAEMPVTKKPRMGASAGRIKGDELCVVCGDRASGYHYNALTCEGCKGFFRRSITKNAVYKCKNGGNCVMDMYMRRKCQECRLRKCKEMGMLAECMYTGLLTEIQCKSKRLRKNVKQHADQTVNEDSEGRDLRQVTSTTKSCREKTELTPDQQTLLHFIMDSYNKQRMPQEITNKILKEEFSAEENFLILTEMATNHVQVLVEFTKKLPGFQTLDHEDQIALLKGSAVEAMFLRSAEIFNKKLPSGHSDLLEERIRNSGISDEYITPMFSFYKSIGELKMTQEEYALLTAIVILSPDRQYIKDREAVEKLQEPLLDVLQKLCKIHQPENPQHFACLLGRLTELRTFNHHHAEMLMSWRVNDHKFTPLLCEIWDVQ
# How it was run: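 Agonist-mode beta-lactamase reporter in GeneBLAzer FXR-UAS-bla HEK293T cells, titration up to 92 uM, 16 h exposure at 37 C, CCF4 fluorescence. Response scaled to DMSO (0%) and 100 uM chenodeoxycholic acid (100%), then Hill-fitted for EC50 and efficacy.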
# [19] = molecular target: 3',5'-cyclic-AMP phosphodiesterase 4B (Homo sapiens) (UniProt Q07343); test: qHTS Assay for Inhibitors of PDE-IV (AID 607; active = well fitted activation curve with a large enough effect in the main read-out, with a control signal flat, not every such curve was filed as active; note: % of control where 0% means no effect)
# 3',5'-cyclic-AMP phosphodiesterase 4B (Homo sapiens), sequence (Q07343 whole entry, looked up): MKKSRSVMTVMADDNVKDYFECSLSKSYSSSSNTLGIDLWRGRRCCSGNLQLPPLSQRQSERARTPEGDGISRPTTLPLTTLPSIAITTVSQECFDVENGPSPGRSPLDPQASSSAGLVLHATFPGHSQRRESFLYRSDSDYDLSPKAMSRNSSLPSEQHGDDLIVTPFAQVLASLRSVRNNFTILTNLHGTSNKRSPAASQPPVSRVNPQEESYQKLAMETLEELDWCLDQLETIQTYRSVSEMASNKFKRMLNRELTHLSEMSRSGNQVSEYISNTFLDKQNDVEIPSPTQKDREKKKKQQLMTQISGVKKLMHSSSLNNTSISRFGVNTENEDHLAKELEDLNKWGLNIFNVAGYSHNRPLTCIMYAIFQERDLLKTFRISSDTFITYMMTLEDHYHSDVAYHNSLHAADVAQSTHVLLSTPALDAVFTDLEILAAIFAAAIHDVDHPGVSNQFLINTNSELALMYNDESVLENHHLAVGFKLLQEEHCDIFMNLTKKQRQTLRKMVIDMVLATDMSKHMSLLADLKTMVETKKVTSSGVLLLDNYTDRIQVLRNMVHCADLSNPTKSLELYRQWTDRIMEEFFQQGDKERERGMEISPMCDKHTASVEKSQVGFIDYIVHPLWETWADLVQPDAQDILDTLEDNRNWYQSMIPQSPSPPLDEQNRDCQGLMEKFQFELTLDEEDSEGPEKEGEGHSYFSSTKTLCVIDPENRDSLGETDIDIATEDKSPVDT
# How it was run: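 Cell-based read-out of cAMP via a modified cyclic nucleotide-gated channel and membrane potential dye (535/590 nm) in HEK293 cells expressing PDE4 endogenously. Compounds tested up to 22.9 uM final; 100 uM RO 20-1724 reference.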
# [20] = molecular target: Cytochrome P450 2C9 (Homo sapiens) (UniProt P11712); test: qHTS Assay for Inhibitors and Substrates of Cytochrome P450 2C9 (AID 883; active = well fitted curve in the direction sought with a large enough effect; an effect the other way counts as inactive or inconclusive; note: % is set by controls: 0 for no effect and ±100 for the full control effect; nearly all actives have a fitted effect of over 60% in size)
# Cytochrome P450 2C9 (Homo sapiens), sequence (P11712 whole entry, looked up): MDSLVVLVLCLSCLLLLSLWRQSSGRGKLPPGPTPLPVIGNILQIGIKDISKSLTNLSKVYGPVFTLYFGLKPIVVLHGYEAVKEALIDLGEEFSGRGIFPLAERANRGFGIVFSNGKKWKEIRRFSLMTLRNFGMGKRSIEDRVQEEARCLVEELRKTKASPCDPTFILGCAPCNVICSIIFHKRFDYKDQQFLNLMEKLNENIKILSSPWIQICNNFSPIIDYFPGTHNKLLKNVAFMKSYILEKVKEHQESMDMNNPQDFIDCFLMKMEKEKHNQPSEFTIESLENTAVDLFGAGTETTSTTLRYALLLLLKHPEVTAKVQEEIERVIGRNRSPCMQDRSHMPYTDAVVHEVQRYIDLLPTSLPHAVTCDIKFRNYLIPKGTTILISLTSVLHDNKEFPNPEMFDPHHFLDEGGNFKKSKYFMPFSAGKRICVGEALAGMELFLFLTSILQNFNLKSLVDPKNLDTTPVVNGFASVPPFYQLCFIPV
# How it was run: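 CYP2C9 deoxyluciferin hydroxylation, 37C, 60 min with NADPH regeneration; 10nM enzyme, 100uM Luciferin-H (KM). Glo detection reagent stopped reaction; luminescence normalized to sulphaphenazole (57uM) full inhibition.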
structure (smiles),measurement,setting,value
O=[N+]([O-])C(Br)Br,activation,[1],-5.74% (inactive)
same,Potency,[2],inactive
same,max response,[3],-3.79%
same,Potency,[4],inactive
same,max response,[5],-6.12%
same,max response,[6],3.78% (inactive)
same,activity change % (negative = inhibition),[7],4.06% (inactive)
same,max response,[8],1.81% (inactive)
same,outcome,[9],inactive
CC(=O)[O-].CC(=O)[O-].O.O.[Cd+2],caspase-3 activation,[10],4.84% (inactive)
same,Potency,[11],inactive
CC(C)CC(C)Nc1ccc(Nc2ccccc2)cc1 (stereo unspecified),caspase-3 activation,[10],17.5% (inactive)
same,activation,[1],4.35% (inactive)
same,max response,[5],-4.53%
same,max response,[6],-33.2% (inactive)
same,Potency,[12],59.6 µM (active)
OC(Cc1ccccc1)(c1ccccc1)C1CN2CCC1CC2 (stereo unspecified),"activity change, negative = inhibition",[13],-83.4% (active)
same,outcome,[14],inactive
[Cd+2].[Cl-].[Cl-],caspase-3 activation,[10],-2.73% (inactive)
same,Potency,[11],inactive
Nc1ccccc1C(=O)OCCc1ccccc1,caspase-3 activation,[10],-5.89% (inactive)
same,activation,[1],-0.582% (inactive)
same,Potency,[2],inactive
same,Potency,[11],inactive
same,max response,[5],-8.78%
same,max response,[6],-9.65% (inactive)
same,activity change % (negative = inhibition),[7],-14.2% (inactive)
same,activation,[15],0.217% (inactive)
same,outcome,[9],inactive
O=C(CCl)c1ccccc1,caspase-3 activation,[10],-8.71% (inactive)
same,activation,[1],5.85% (inactive) and 11.4% (inactive)
same,Potency,[16],39.8 µM (active) and inactive
same,Potency,[2],35.5 µM (active) and inactive
same,Potency,[11],inactive
same,max response,[5],-13.4%
same,max response,[6],9.61% (inactive)
same,activity change % (negative = inhibition),[7],-10.9% (inactive)
same,activation,[15],0.721% (inactive)
same,max response,[8],-5.24% (inactive) and -3.68% (inactive)
same,outcome,[9],inactive
OC(c1ccc(Cl)cc1)(c1ccc(Cl)cc1)C(Cl)(Cl)Cl,Potency,[17],inactive
same,activation,[18],3.21% (inactive) and 2.17% (inactive)
same,Potency,[16],inactive
same,Potency,[2],inactive
same,max response,[3],-15%
same,Potency,[4],inactive
same,Potency,[11],inactive
same,max response,[5],-2.98%
same,max response,[6],3.94% (inactive)
same,activity change % (negative = inhibition),[7],-3.99% (inactive)
same,activation,[15],-0.969% (inactive)
same,max response,[8],-0.762% (inactive) and 6.21% (inactive)
same,outcome,[9],inactive
ClC1=C(Cl)C2(Cl)C3C(Cl)C(Cl)CC3C1(Cl)C2(Cl)Cl (stereo unspecified),caspase-3 activation,[10],81.5% (active)
same,activation,[1],17.3% (inactive)
same,Potency,[2],inactive
N#CC(Cl)Cl,Potency,[10],5.01 µM (active)
same,Potency,[2],inactive
same,max response,[3],17.1%
same,Potency,[4],inactive
same,max response,[5],6.6%
same,max response,[6],0.201% (inactive)
same,Potency,[12],26.6 µM (active)
same,activation,[15],-2.38% (inactive)
same,max response,[8],0.641% (inactive)
same,outcome,[9],inactive
O=C(O)C1C(C(=O)O)C2(Cl)C(Cl)=C(Cl)C1(Cl)C2(Cl)Cl (stereo unspecified),caspase-3 activation,[10],-0.527% (inactive)
same,Potency,[17],inactive
same,activation,[18],0.987% (inactive)
same,activation,[1],-1.68% (inactive)
same,Potency,[16],inactive
same,max response,[3],-3.38%
same,Potency,[4],inactive
same,Potency,[11],inactive
same,max response,[5],-3.5%
same,max response,[6],-12.3% (inactive)
same,Potency,[12],inactive
same,activation,[15],0.511% (inactive)
same,max response,[8],0.252% (inactive)
Clc1ccc(C(c2ccc(Cl)cc2)C(Cl)Cl)cc1,caspase-3 activation,[10],22.6% (inactive)
same,Potency,[17],inactive
same,activation,[18],3.84% (inactive)
same,activation,[1],-2.1% (inactive)
same,max response,[3],-1.02%
same,Potency,[4],inactive
same,activity change % (negative = inhibition),[7],-7.83% (inactive) and -28.4% (inactive)
same,Potency,[12],66.8 µM (active) and 61.1 µM (active)
C[C@@H]1CC[C@@]2(OC1)O[C@H]1[C@@H](O)[C@H]3[C@@H]4CC[C@H]5C[C@@H](O[C@@H]6O[C@H](CO)[C@H](O[C@@H]7O[C@H](CO)[C@@H](O)[C@H](O[C@@H]8OC[C@@H](O)[C@H](O)[C@H]8O)[C@H]7O[C@@H]7O[C@H](CO)[C@@H](O)[C@H](O[C@@H]8O[C@H](CO)[C@@H](O)[C@H](O)[C@H]8O)[C@H]7O)[C@H](O)[C@H]6O)[C@H](O)C[C@]5(C)[C@H]4CC[C@]3(C)[C@H]1[C@@H]2C,outcome,[9],inactive
C[C@H]1CC[C@@H]2[C@@H](C)C(=O)O[C@H]3O[C@@]4(C)CC[C@@H]1[C@]32OO4,outcome,[19],inactive
C=C(C)[C@H]1[C@H]2OC(=O)[C@@H]1[C@]1(O)C[C@H]3O[C@]34C(=O)O[C@H]2[C@]14C,outcome,[19],inactive
O=c1ccc2cc(O[C@@H]3O[C@@H](CO)[C@@H](O)[C@@H](O)[C@H]3O)c(O)cc2o1,outcome,[19],inactive
Oc1cc2c(cc1O)[C@H]1c3ccccc3CN[C@H]1CC2,outcome,[19],inactive
COC[C@H]1OC(=O)c2coc3c2[C@@]1(C)C1=C(C3=O)[C@H]2CCC(=O)[C@@]2(C)C[C@H]1OC(C)=O,outcome,[19],inactive
CC(C)(O)[C@H]1[C@H]2OC(=O)[C@@H]1[C@]1(O)C[C@H]3O[C@]34C(=O)O[C@H]2[C@]14C,outcome,[19],inactive
COc1cc2c(cc1OC)-c1c(O)c(OC)cc3c1[C@@H](C2)N(C)CC3,outcome,[19],inactive
same,Potency,[20],inactive
COc1cc2c(cc1OC)-c1c(OC)c(OC)c(CO)c3c1[C@H](C2)N(C)CC3,outcome,[19],inactive
same,Potency,[20],inactive
COC1=C[C@H]2[C@@H]3Cc4ccc(OC)c(O)c4[C@@]2(CCN3C)CC1=O,outcome,[19],inactive
same,Potency,[20],inactive
OC[C@H]1CCCN2CCCC[C@@H]12,outcome,[19],inactive
same,Potency,[20],inactive
CC1=CC(=O)C2=C(C)C[C@H](O)[C@@H]3[C@@H](OC(=O)[C@H]3C)[C@H]12,Potency,[20],inactive
CC[C@H](CO)NC(=O)[C@H]1C=C2c3cccc4[nH]cc(c34)C[C@H]2N(C)C1,outcome,[19],inactive
C[C@@]12CCC[C@](C)(C(=O)O)[C@@H]1CCc1ccc(O)cc12,Potency,[20],inactive
COc1cc2c(cc1O)CCN[C@H]2C,Potency,[20],inactive
